From PubChem BioAssay AID652067 (The Scripps Research Institute Molecular Screening Center, 2013)
Among all 370,000 compounds or so, about 5,400 (1.5%) were called active. Many of the other results were omitted from the sample, so actives are more common in it than they were. A number with no mark means an inactive call.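 The calls were made as follows: active = activation above the mean of all tested compounds plus 3 SD (cut at about 5.5% in these data); inactive = the rest.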

System: DAF-12 nuclear receptor (Haemonchus contortus)
Experiment: hcDAF-12 driven luciferase reporter activation – cell-based, luminescence, HEK293, lit1-tk-luc reporter, primary screen (AID 652067);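 also: 100% = response to 3 µM Δ7-dafachronic acid high control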
Conditions: HEK293 hcDAF-12 lit1-tk-luc reporter, at 6.8 µM, active compounds read high, 0% DMSO, 100% Δ7-dafachronic acid

Compared with `COc1ccc(-n2c(SCC(=O)NC3CCCC3)nnc2-c2ccncc2)cc1`, `COc1ccc(C(=O)Nc2ccnn2C2CCN(Cc3ccncc3)CC2)cc1` is higher in activation: -2.34% for the first, -0.02% for the second.

Compared with `COc1ccc(C2=CN(Cc3ccccc3)C(c3ccc(OC)cc3)CC2=O)cc1` (stereo unspecified), `Cc1ccccc1Nc1scc(-c2ccc(Br)cc2)[n+]1-c1ccccc1C` is higher in activation: -0.85% for the first, -0.47% for the second.

Going from `CCOc1ccc(C(=O)Nc2ccc(CN3CCOCC3)cc2)cc1Cl` to `O=C(Nc1ncccc1O)c1ccc(S(=O)(=O)N2CCCC2)cc1`, the activation rises from -3.09% to 1.37%.

Compared with `CCC(=O)c1cn(CCOc2ccccc2OC)c2ccccc12`, `CC(=O)NC(c1ccccc1)c1nc(-c2ccccc2C)cs1` (stereo unspecified) is higher in activation: -2.5% for the first, 3.96% for the second.

Compared with `C=CCN1C(=O)[C@@H](CC(=O)N2CCN(C(=O)c3ccco3)CC2)[C@]2(C(=O)OC)CCCCC=C12`, `O=C(Nc1ncccc1O)c1ccc(S(=O)(=O)N2CCCCCC2)cc1` is higher in activation: 1.06% for the first, 3.34% for the second.

Going from `COc1ccc(-c2onc(C)c2-c2ccc3c(c2)OCCO3)c(O)c1` to `Cc1ccc(C(=O)NNC2=Nc3cc([N+](=O)[O-])ccc3OC2)cc1`, the activation rises from -2.41% to 2.34%.

Going from `CCOC(=O)c1ccccc1NC(=S)N1CCC(C(N)=O)CC1` to `Cc1ccc(C)c(CN2CCC(CNC(=O)C3CCCN(c4ncnc5c4nc4n5CCCCC4)C3)CC2)c1` (stereo unspecified), the activation falls from -0.3% to -1.74%.

First: Cc1nc(N)sc1-c1ccccc1
Second: CC(=O)NC(c1ccccc1)c1nc(-c2cccc(C(C)C)c2)cs1 (stereo unspecified)
The activation of the first is higher: 1.84% for the first, -2.11% for the second.

Going from `CC(=O)NC(c1cccc(F)c1)c1nc(-c2cccc(F)c2)cs1` (stereo unspecified) to `Cc1ccc(CSc2nnc(SCC(=O)NN=Cc3cc(Br)ccc3F)s2)cc1`, the activation falls from -0.83% to -0.88%.

First: Cc1noc(C)c1NC(=O)Nc1ccc2c(c1)C(=O)N([C@H](C)CO)C[C@H](C)[C@H](CN(C)Cc1ccncc1)OCCCC[C@@H](C)O2
Second: O=C1CCC2(CCC(c3ccc(Cl)cc3)CC2)N1CCO (stereo unspecified)
The activation of the first is lower: -0.42% for the first, 0.94% for the second.

Work on `N#Cc1ccccc1OC[C@@H](O)CN1CCC(C(O)(c2ccccc2)c2ccccc2)CC1` yielded an activation of -1.36%.

`COc1ccc(C(=O)Nc2sc(C)c(C)c2CN2CCOCC2)cc1` was tested, and the activation was 7.53% (active).
For `O=C(Nc1ncccc1O)c1ccc(C(=O)c2ccccc2)cc1`, the activation was 7.52% (active).
`COc1ccc(C2=Nc3cc(C)ccc3OC2)cc1` was tested, and the activation was 12.7% (active).
With `CC(=O)Nc1cccc(-c2csc(Nc3cccc(C)n3)n2)c1` the activation was 6.6% (active).
For `Cc1cccc(Nc2nc(-c3ccccc3)cs2)n1`, the activation was 13% (active).
